Sampled rows, rich in hits. Any-hit rate of the full collection: about 21%.
FBPA Giardia inh: inhibitors of Giardia lamblia fructose-1,6-bisphosphate aldolase; A8B2U2; purified Giardia FBPA; Potency, µM (series often up to 59.6 µM), most hits filed as inhibitors; 290,000 compounds, 0.71% hits; AID 2451; also: nearly all actives have a fitted effect of over 55% in size
Target sequence (A8B2U2 whole entry, looked up): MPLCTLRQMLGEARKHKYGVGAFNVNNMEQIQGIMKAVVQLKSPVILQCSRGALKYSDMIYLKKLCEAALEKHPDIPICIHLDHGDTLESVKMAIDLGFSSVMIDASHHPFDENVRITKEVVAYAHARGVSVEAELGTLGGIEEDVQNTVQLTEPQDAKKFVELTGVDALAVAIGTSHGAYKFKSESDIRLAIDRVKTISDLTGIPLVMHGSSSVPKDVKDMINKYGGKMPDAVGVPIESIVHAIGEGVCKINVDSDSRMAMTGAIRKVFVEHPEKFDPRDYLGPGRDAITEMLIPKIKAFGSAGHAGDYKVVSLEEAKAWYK
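Giardia FBPA (40 nM reagent) was preincubated 10 min at RT with compound (up to 57.5 uM final), then substrate plus GAPDH/TPI/NAD/arsenate coupling system with diaphorase/resazurin was added; resorufin fluorescence (525/598 nm) was read after 20 min.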
CHX counter: affects cycloheximide protein synthesis inhibition readout, counter-screen; cell reporter, cycloheximide protein synthesis inhibition counterscreen; max response, %; 300,000 compounds, 12% hits; in the data active = max response mostly above about 13%, no sharp cut-off; inactive = mostly below about 14%; also: read at 38.3 µM for the half of the compounds with a filed dose
Pf growth 48h: P. falciparum growth inhibition at 48 hours (one generation) | P. falciparum luciferase growth in erythrocytes, 48 h | Potency, µM (titrated, usually from 28.7 µM), most hits filed as inhibitors | 310,000 compounds, 5.9% hits | AID 504832
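Cell-based growth assay: transgenic P. falciparum expressing firefly luciferase, cultured in red cells within RPMI 1640 containing 0.5% w/v Albumax, 24 mM bicarbonate and gentamycin. A drop in luciferase activity indicates inhibition.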
NS1 inh: blocks influenza NS1 protein function; Potency, µM (highest dose often 46.1 µM); 270,000 compounds, 0.4% hits; AID 2326; calls by dose curve; also: actives are rising curves; nearly all actives have a fitted effect of over 50% in size
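A cell-based growth assay was used: compounds that relieve NS1-induced slow growth of budding yeast raise OD600. Assay medium was yeast nitrogen base with ammonium sulphate and -URA supplement, pH 6.0, with 2% galactose.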
Shiga inhibitor: Shiga toxin inhibition; Vero cells, Shiga toxin protein synthesis inhibition reporter; inhibition, % at 38.7 µM; 290,000 compounds, 9.2% hits; AID 2315; in the data active = inhibition mostly above about 28%, no sharp cut-off; inactive = mostly below about 43%
Pf growth 96h: P. falciparum growth inhibition at 96 hour, primary screen for plastid delayed-death inhibitors; P. falciparum luciferase reporter growth, 96 h; Potency, µM (highest dose often 28.7 µM), actives largely listed as inhibitors; 320,000 compounds, 6.9% hits; AID 504834
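Plates of compound plus infected erythrocytes (2% hematocrit, 0.05% parasitemia final) incubate 96 hours, 37 C, 5% CO2. Detection reagent added; reduced luminescence from the parasites' luciferase reporter flags inhibition.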
Each line names hits and unclear results; the compound was inactive in the other large screens. Unless noted, calls follow the shape of the dose curve; as a rule, active = well fitted curve in the direction sought with a large enough effect; inconclusive = small, poorly fitted or top-dose-only effect, or another doubt; inactive = no such curve, though single readings can be large; an effect the other way counts as inactive or inconclusive.

O=C(/C=C/c1ccccc1)Nn1cnc2ccccc2c1=O	CHX counter 21, Pf growth 96h inconclusive
O=C(NCCc1cn2ccccc2n1)c1ccccc1F	none
CC1CCc2c(sc(NC(=O)CCC(=O)O)c2C(=O)NC2CC2)C1 (centres undefined)	none (no result: FBPA Giardia inh)
CCN(CC)c1ccc(N=Cc2c(O)[nH]c(=O)[nH]c2=O)cc1	Pf growth 48h inconclusive
Cc1ccc(NC(=S)N2CCC(NC(=O)c3ccc(F)cc3)CC2)cc1C	none
C/C(=N\NC(=O)c1c(Br)cnn1C)c1ccc(NC(=O)c2ccc(F)cc2)cc1	CHX counter 42.9, Shiga inhibitor 86.4
C=CCN=C(NC#N)SC	Pf growth 48h 0.23µM
CCCCC(=O)/C=C/n1c(=S)oc2ccccc21	CHX counter 35, Shiga inhibitor 44
CCOc1ccc(NC(=S)NCc2nc3ccccc3[nH]2)cc1	none (no result: NS1 inh)
CC(=O)Nc1ccc(NC(=O)C/C(C)=N/NC(=O)C(=O)Nc2ccc(C)c(Cl)c2)cc1	none
CC(=O)N1CCc2c(sc(NC(=O)C3COc4ccccc4O3)c2C(N)=O)C1 (centres undefined)	CHX counter 31, Pf growth 96h 12µM (no result: FBPA Giardia inh)
COc1ccccc1CNC(=O)CS(=O)(=O)c1ccc(C)cc1	Pf growth 96h inconclusive (no result: FBPA Giardia inh)
C/C(=N\Nc1nc2ccccc2c(=O)n1O)c1ccco1	CHX counter 46.7, Shiga inhibitor 62.0
N#Cc1ccc2[nH]cc(CCO)c2c1	none
O=C(NCc1ccccc1)c1ccc(Br)cc1Br	CHX counter 23, Shiga inhibitor active
CN1CCc2c(sc3nc(SCC(=O)NCc4ccco4)n(-c4ccccc4)c(=O)c23)C1	FBPA Giardia inh inconclusive, CHX counter 39, Pf growth 48h 9.3µM, Shiga inhibitor 48, Pf growth 96h 0.93µM
Cc1ccc2c(N)c(C#N)sc2n1	CHX counter 22
COc1ccccc1C1CC(=O)Oc2cc3c(cc21)OCO3 (centres undefined)	FBPA Giardia inh 40µM (no result: Pf growth 48h, NS1 inh, Pf growth 96h)
O=S(=O)(NCC1(N2CCOCC2)CCCCC1)c1ccc(F)c(F)c1F	Pf growth 48h inconclusive (no result: FBPA Giardia inh, CHX counter, NS1 inh, Shiga inhibitor)
C/C(=N\Nc1cccc(Cl)c1)c1ccncc1	CHX counter 24
CCOc1ncccc1C(=O)N1CCCSC1=Nc1ccc(C(C)=O)cc1	Pf growth 48h inconclusive, Pf growth 96h inconclusive
Cc1ccccc1-c1noc(-c2cccs2)n1	CHX counter 55, Shiga inhibitor 87, Pf growth 96h inconclusive
Cc1ccc(Cn2nnc(C(=O)Nc3cccc(C)c3C)c2N)cc1	Pf growth 48h inconclusive
O=C(Nc1ccccc1)OCc1cc(-c2ccccc2Cl)on1	CHX counter 39, Shiga inhibitor 69
CCOc1cc(/C=C/C(=O)Nc2ccc(C(=O)NCCN(CC)CC)cc2)ccc1OCC(C)C	Pf growth 48h 2.6µM, Pf growth 96h 0.52µM (no result: NS1 inh)
COc1cc(-c2noc(C)n2)cc(OC)c1OC	none
COc1ccc(C(CNC(=O)c2oc3c(Cl)cccc3c2C)N2CCCC2)cc1 (centres undefined)	Pf growth 48h inconclusive, Pf growth 96h 10µM (no result: FBPA Giardia inh, CHX counter, NS1 inh, Shiga inhibitor)
CCOc1ccc(C(=O)COC(=O)c2nc3nccc(C)n3n2)cc1	none (no result: FBPA Giardia inh, CHX counter, NS1 inh, Shiga inhibitor)
CCC/C=C(\CCC)C(NC(=O)c1ccc(C(F)(F)F)cc1)c1ccc(C(F)(F)F)cc1 (centres undefined)	none (no result: CHX counter, Pf growth 48h, NS1 inh, Shiga inhibitor, Pf growth 96h)
C=CCn1c(SCC(=O)Nc2ccc(F)cc2)nc2cc(C(=O)O)ccc2c1=O	none
Cc1ccccc1NC(=O)c1csc2c1CCCC2	CHX counter 41, Pf growth 48h inconclusive, Shiga inhibitor 100
Oc1ccc(C[C@@H]2CNCCN2CCc2cccc3ccccc23)cc1	Pf growth 48h 13µM, Pf growth 96h inconclusive (no result: FBPA Giardia inh, CHX counter, NS1 inh, Shiga inhibitor)
NC(=O)c1ccccc1NC(=O)Nc1cccc(Cl)c1	CHX counter 20.9, Shiga inhibitor 44.8
CCc1nnc(NC(=O)CN2C(=O)CCC2=O)s1	none
CCOC(=O)/C(=C/c1cn(C)c2ccccc12)NC(=O)c1ccccc1	Pf growth 96h inconclusive
O=C(O)C1(C(=O)O)CCC1	none (no result: FBPA Giardia inh, CHX counter, NS1 inh, Shiga inhibitor)
